The panel holds about 79,000 compounds, 15% with a hit somewhere; the sample as a whole holds those more often. Activity calls are given as the source filed them. Rule as the data show it: active = growth inhibition above about 70%; inactive = the rest.
Key:
[1] = NCI Yeast Anticancer Drug Screen. Data for the rad52 strain (AID 147);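 also: 0% = growth of vehicle-treated control cultures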; conditions: S. cerevisiae rad52 mutant growth inhibition, active compounds read high
In short: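 Inhibition of yeast growth, referenced to vehicle controls, was the measured output for a strain with defective DNA damage repair.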

[2] = NCI Yeast Anticancer Drug Screen. Data for the wt1 strain (AID 149);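 also: 0% = growth of vehicle-treated wt1 cultures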; conditions: S. cerevisiae wt1 strain (SPY 50644) growth inhibition, active compounds read high
In short: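 Readout: yeast growth inhibition, normalised to vehicle controls, in the wt1 strain exposed to test compounds.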

[3] = NCI Yeast Anticancer Drug Screen. Data for the rad50EPP+ strain (AID 151);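 also: 0% = growth of vehicle-treated control cultures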; conditions: S. cerevisiae rad50 mutant strain, active compounds read high
In short: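 Genetically defined yeast (rad50EPP+, DNA damage repair alteration) is grown with compound, and inhibition of growth is expressed relative to vehicle-treated controls.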

[4] = NCI Yeast Anticancer Drug Screen. Data for the mgt1 strain (AID 153); conditions: S. cerevisiae mgt1 mutant growth inhibition, active compounds read high
In short: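 In the mgt1 strain, test compounds were added and growth inhibition was determined relative to vehicle-treated controls.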

[5] = NCI Yeast Anticancer Drug Screen. Data for the mec2-1 strain (AID 157); conditions: S. cerevisiae mec2-1 strain, active compounds read high
In short: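 Each compound was tested on mec2-1 yeast, a strain altered in DNA damage repair or cell cycle control. Growth inhibition is reported relative to vehicle.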

[6] = NCI Yeast Anticancer Drug Screen. Data for the rad14 strain (AID 159);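 also: 0% = growth of vehicle-treated control cultures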; conditions: S. cerevisiae rad14 strain growth inhibition, active compounds read high
In short: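 Compound-treated yeast with a defined DNA-repair lesion; growth inhibition normalised to vehicle-treated cultures.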

[7] = NCI Yeast Anticancer Drug Screen. Data for the sgs1 mgt1 strain (AID 161);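 also: 0% = growth of cultures given vehicle only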; conditions: S. cerevisiae sgs1 mgt1 strain, active compounds read high
In short: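 Mutant yeast exposed to compound; growth scored against vehicle-only wells.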

[8] = NCI Yeast Anticancer Drug Screen. Data for the CLN2oe strain (AID 163);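 also: 0% = growth of vehicle-only control cultures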; conditions: S. cerevisiae CLN2oe strain, active compounds read high
In short: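 First, the altered yeast strain was treated with each compound; second, its growth was measured; finally, inhibition was derived by comparison with vehicle controls.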

[9] = NCI Yeast Anticancer Drug Screen. Data for the cln2 rad14 strain (AID 165);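 also: 0% = growth equal to vehicle treated cultures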; conditions: S. cerevisiae cln2 rad14 strain, active compounds read high
In short: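 Test compounds were added to cln2 rad14 yeast cultures; inhibition of growth was then determined by comparison with vehicle treatment.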

[10] = NCI Yeast Anticancer Drug Screen. Data for the bub3 strain (AID 167); conditions: S. cerevisiae bub3 mutant strain, active compounds read high
In short: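 Growth of a checkpoint-deficient yeast mutant is measured after compound exposure. Values represent inhibition relative to vehicle.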

[11] = NCI Yeast Anticancer Drug Screen. Data for the wt2 strain (AID 169);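 also: 0% = growth of vehicle-treated yeast cultures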; conditions: S. cerevisiae wt2 strain growth inhibition, active compounds read high
In short: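 The panel's yeast strains carry defined changes in DNA repair or cell cycle genes. Each strain is grown with compound, and growth loss is scored relative to vehicle.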

[12] = NCI Yeast Anticancer Drug Screen. Data for the mlh1 strain (AID 171);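 also: 0% = growth of vehicle-treated control cultures of the same strain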; conditions: S. cerevisiae mlh1 strain growth inhibition, active compounds read high
In short: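 Inhibition values reflect reduced yeast growth in the presence of compound, referenced to vehicle controls, using a strain chosen for its alteration in DNA repair or cell cycle control.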

[13] = NCI Yeast Anticancer Drug Screen. Data for the sgs1 strain (AID 173);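 also: 0% = growth of vehicle-only control cultures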; conditions: S. cerevisiae sgs1 mutant, active compounds read high
In short: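 Vehicle-treated cultures served as reference for growth inhibition of a yeast strain altered in DNA damage repair or cell cycle control after compound exposure.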

[14] = NCI Yeast Anticancer Drug Screen. Data for the mlh1 rad18 strain (AID 175); conditions: S. cerevisiae mlh1 rad18 strain growth inhibition, active compounds read high
In short: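 Inhibition values reflect reduced growth of mutant yeast versus vehicle-treated controls following compound exposure; the mutations affect DNA damage repair.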

[15] = NCI Yeast Anticancer Drug Screen. Data for the rad18 strain (AID 177); conditions: S. cerevisiae rad18 mutant growth inhibition, active compounds read high
In short: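 Steps: expose repair-mutant yeast to compound; measure growth; express as inhibition relative to vehicle control.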

[16] = NCI Yeast Anticancer Drug Screen. Data for the rad50 strain (AID 155);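 also: 0% = growth of vehicle-only cultures of the same strain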; conditions: S. cerevisiae rad50 strain growth inhibition, active compounds read high
In short: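 Compounds were tested on a yeast strain with an engineered DNA damage repair alteration; the reported value is growth inhibition normalised to vehicle treatment.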

[17] = at 5.0 µM (retest, dose inferred, filed as 0.5)
[18] = at 50.0 µM (retest, dose inferred, filed as 5.0)

Measured: growth inhibition

c1ccc(N=c2nc(N3CCOCC3)ss2)cc1
active: [1]; at 33.0 µM 98% | [1]; at 100.0 µM 99% | [2]; at 33.0 µM 98% | [2]; at 100.0 µM 98% | [3]; at 100.0 µM 99% | [4]; at 11.0 µM 71% | [4]; at 33.0 µM 99% | [4]; at 100.0 µM 99% | [5]; at 33.0 µM 99% | [5]; [18] 100% | [5]; at 50.0 µM 99.7% | [5]; at 100.0 µM 99% | [6]; at 33.0 µM 99% | [6]; at 100.0 µM 99% | [7]; [18] 100% | [7]; at 50.0 µM 98.7% | [8]; at 33.0 µM 87% | [8]; at 100.0 µM 98% | [9]; [18] 99% | [9]; at 50.0 µM 93.4% | [10]; at 33.0 µM 99% | [10]; [18] 99% | [10]; at 50.0 µM 99.3% | [10]; at 100.0 µM 99% | [11]; at 33.0 µM 98% | [11]; at 100.0 µM 99% | [12]; at 11.0 µM 73% | [12]; at 33.0 µM 99% | [12]; at 100.0 µM 99% | [13]; at 11.0 µM 87% | [13]; at 33.0 µM 99% | [13]; at 100.0 µM 99% | [14]; [18] 98% | [14]; at 50.0 µM 98.4% | [15]; at 33.0 µM 99% | [15]; at 100.0 µM 94%
inactive: [1]; at 1.2 µM -3% | [1]; at 3.7 µM 3% | [1]; at 11.0 µM 27% | [2]; at 1.2 µM -3% | [2]; at 3.7 µM 4% | [2]; at 11.0 µM 15% | [3]; at 1.2 µM -5% | [3]; at 3.7 µM 2% | [3]; at 11.0 µM 19% | [3]; at 33.0 µM 56% | [4]; at 1.2 µM -3% | [4]; at 3.7 µM 11% | [5]; at 1.2 µM -4% | [5]; at 3.7 µM 7% | [5]; [17] 14% | [5]; at 11.0 µM 37% | [6]; at 1.2 µM -3% | [6]; at 3.7 µM 13% | [6]; at 11.0 µM 61% | [7]; [17] 58% | [8]; at 1.2 µM -11% | [8]; at 3.7 µM -13% | [8]; at 11.0 µM 3% | [9]; [17] -5% | [10]; at 1.2 µM -5% | [10]; at 3.7 µM 5% | [10]; [17] 8% | [10]; at 11.0 µM 56% | [11]; at 1.2 µM -1% | [11]; at 3.7 µM 18% | [11]; at 11.0 µM 53% | [12]; at 1.2 µM -1% | [12]; at 3.7 µM 14% | [13]; at 1.2 µM 7% | [13]; at 3.7 µM 37% | [14]; [17] 26% | [15]; at 1.2 µM 0% | [15]; at 3.7 µM 18% | [15]; at 11.0 µM 64%

COC1CC(CC2CCC(C)C(C(C)C(=O)O)O2)OC2(OC(C)(C3CCC(C)(C4OC(C5OC(O)(CO)C(C)CC5C)CC4C)O3)CC2C)C1C (stereo not given)
inactive: [1]; at 1.2 µM 17% | [1]; at 3.7 µM -3% | [1]; at 11.0 µM 22% | [2]; at 1.2 µM -2% | [2]; at 3.7 µM -9% | [2]; at 11.0 µM 5% | [3]; at 1.2 µM -12% | [3]; at 3.7 µM 0% | [3]; at 11.0 µM -12% | [3]; at 33.0 µM 40% | [16]; at 1.2 µM 24% | [16]; at 3.7 µM 19% | [16]; [17] 36% | [16]; at 11.0 µM 34% | [6]; at 1.2 µM 5% | [6]; at 3.7 µM -6% | [6]; at 11.0 µM -4% | [7]; [17] -1% | [8]; at 1.2 µM -46% | [8]; at 3.7 µM -22% | [8]; at 11.0 µM 50% | [9]; [17] 26% | [10]; at 1.2 µM -4% | [10]; at 3.7 µM -4% | [10]; [17] 3% | [10]; at 11.0 µM 25% | [11]; at 1.2 µM -46% | [11]; at 3.7 µM -46% | [11]; at 11.0 µM -18% | [11]; at 33.0 µM 60% | [12]; at 1.2 µM -3% | [12]; at 3.7 µM -15% | [12]; at 11.0 µM 0% | [13]; at 1.2 µM -36% | [13]; at 3.7 µM -22% | [13]; at 11.0 µM -12%
active: [1]; at 33.0 µM 93% | [1]; at 100.0 µM 98% | [2]; at 33.0 µM 93% | [2]; at 100.0 µM 98% | [3]; at 100.0 µM 90% | [16]; at 33.0 µM 96% | [16]; [18] 95% | [16]; at 50.0 µM 84.6% | [16]; at 100.0 µM 98% | [6]; at 33.0 µM 89% | [6]; at 100.0 µM 96% | [7]; [18] 91% | [7]; at 50.0 µM 89% | [8]; at 33.0 µM 93% | [8]; at 100.0 µM 96% | [9]; [18] 88% | [9]; at 50.0 µM 84% | [10]; at 33.0 µM 84% | [10]; [18] 82% | [10]; at 50.0 µM 86.3% | [10]; at 100.0 µM 97% | [11]; at 100.0 µM 91% | [12]; at 33.0 µM 83% | [12]; at 100.0 µM 97%
